# According to PubChem BioAssay (EPA / NIEHS):
# Some structures have more than one record in an assay (separate samples or runs), and their calls can disagree. Calls of active or inactive are those of the source. The calls were made as follows: active = hit-call score of the fitted dose curve at least 0.9, where 1 is the maximum; inactive = score below 0.9.
# Molecular target: Transcription factor E2F1 (Homo sapiens) (UniProt Q01094)
# Test: ATG_E2F_CIS: Attagene CIS-FACTORIAL HepG2 Assay for human E2F Transcription Factor 1 (AID 2282935)
# Settings: HepG2 Attagene cis-reporter, E2F reporter RNA transcripts; actives raise or lower the signal
# Description: ATG_CIS is a cell-based, multiplexed-readout assay that uses HepG2, a human liver cell line, with measurements taken at 24 hours after chemical dosing in a 24-well plate.ATG_E2F_CIS is one of 52 assay component(s) measured or calculated from the ATG_CIS assay. It is designed to make measurements of mRNA induction, a form of inducible reporter, as detected with fluorescence intensity signals by Reverse transcription polymerase chain reaction (RT-PCR) and Capillary electrophoresis technology.Data from the assay component ATG_E2F_CIS was analyzed into 1 assay endpoint. This assay endpoint, ATG_E2F_CIS, was analyzed with bidirectional fitting relative to DMSO as the negative control and baseline of activity. Using a type of inducible reporter, measures of mRNA for gain or loss-of-signal activity can be used to understand the reporter gene at the transcription factor-level as they relate to the gene E2F1. Furthermore, this assay endpoint can be referred to as a primary readout, because this assay has produced multiple assay endpoints where this one serves a reporter gene function. To generalize the intended target to other relatable targets, this assay endpoint is annotated to the dna binding intended target family, where the subfamily is E2F transcription factor.
# Human liver HepG2 cells are transiently transfected with multiple reporter transcription units (MRTUs) in 6-well plates using FuGene 6 reagent (Roche; 3 ml FuGene/1 mg DNA). The MRTU constructs are regulated by a cis-regulating element (promoter). […] A major difference between the CIS and TRANS system is that in CIS activities of endogenous TFs are measured, whereas the TRANS assay evaluates changes in activities of exogenous, chimeric NR-Gal4 proteins. […] At the end of 24 hour incubation, total RNA was isolated using TriZol reagent (Invitrogen). The isolated RNA is then reverse-transcribed using oligo(dT) primer and Mo-MLV reverse transcriptase (Invitrogen) with DNAse I (Ambion) treatment for 30 min. The one-tenth of the produced cDNA was amplified by PCR using Taq DNA polymerase (Invitrogen) and two reporter sequence-specific primers. The PCR products were fluorescently labeled by primer extension with 6-arboxyfluorescein (6-FAM) 5'-labeled reporter sequence-specific primer (2 min at 95 C, 20 s at 68 C and 10 min at 72 C) and these products were digested with 5U of HpaI (New England Biolabs) for 2h at 37 C. The fragments were purified using Qiaquick PCR columns (Qiagen), analyzed on an ABI 3130xL genetic analyzer (Applied Biosystems) with peak positions identified by using a set of X-rhodamine (ROX)-labeled MapMarker1000 molecular weight standards (BioVentures). The raw capillary electrophoresis data was processed using Attagraph software (Attagene).
# Chain of Transcription factor E2F1 (Homo sapiens) (Q01094 whole entry, looked up): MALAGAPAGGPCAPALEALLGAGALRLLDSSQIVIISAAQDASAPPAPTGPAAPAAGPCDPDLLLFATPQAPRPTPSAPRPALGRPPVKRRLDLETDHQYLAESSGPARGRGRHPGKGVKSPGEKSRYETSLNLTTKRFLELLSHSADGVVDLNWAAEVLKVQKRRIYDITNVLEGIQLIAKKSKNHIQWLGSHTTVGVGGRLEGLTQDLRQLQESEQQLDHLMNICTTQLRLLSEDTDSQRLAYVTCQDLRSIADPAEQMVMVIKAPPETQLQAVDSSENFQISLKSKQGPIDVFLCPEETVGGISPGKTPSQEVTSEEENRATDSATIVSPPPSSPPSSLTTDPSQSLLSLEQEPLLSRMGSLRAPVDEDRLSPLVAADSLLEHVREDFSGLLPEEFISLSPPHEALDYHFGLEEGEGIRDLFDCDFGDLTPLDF
Compound,outcome,AC50
C[C@]12CCC(=O)C=C1CC[C@@H]1[C@@H]2CC[C@@]2(C)[C@H]1CC[C@]2(C)O,inactive,
c1ccc(-c2ccccc2)cc1,inactive,
CCSC(=O)N(CC)C1CCCCC1,inactive,
CCCCCCOC(=O)c1ccccc1C(=O)OCCCCCC,inactive,
Oc1ccc(C(c2ccc(O)cc2)(C(F)(F)F)C(F)(F)F)cc1,inactive,
CCC(=O)O[C@H]1CC[C@H]2[C@@H]3CCC4=CC(=O)CC[C@]4(C)[C@H]3CC[C@]12C,inactive,
C[C@]12CCC(=O)C=C1CC[C@@H]1[C@@H]2CC[C@]2(C)C(=O)CC[C@@H]12,inactive,
CCNc1nc(NC(C)C)nc(SC)n1,inactive,
c1cc2ccc3cccc4ccc(c1)c2c34,inactive,
Cc1ccccc1CO[C@@H]1C[C@@]2(C(C)C)CC[C@]1(C)O2,inactive,
Cc1ccc(O)c(C)c1,inactive,
OCC(O)CO,inactive,
O=C(O)C(F)(F)C(F)(F)C(F)(F)C(F)(F)C(F)(F)C(F)(F)C(F)(F)C(F)(F)C(F)(F)F,inactive,
CCCCCCCCCc1ccc(O)cc1,inactive,
CCC(C)(c1ccc(O)cc1)c1ccc(O)cc1,inactive,
O=NN(c1ccccc1)c1ccccc1,inactive,
ClC1=C(Cl)[C@]2(Cl)[C@@H]3[C@@H](Cl)[C@H]4O[C@H]4[C@@H]3C1(Cl)C2(Cl)Cl,inactive,
Oc1c(Cl)c(Cl)c(Cl)c(Cl)c1Cl,inactive,
C=CC(N)=O,inactive,
CCC(C)(CC)c1cc(NC(=O)c2c(OC)cccc2OC)on1,inactive,

Compound,outcome,AC50
CN(C)CCO,inactive,
O=S(=O)(O)C(F)(F)C(F)(F)C(F)(F)C(F)(F)C(F)(F)C(F)(F)F,inactive,
CCCCCCCCCC[N+](C)(C)CCCCCCCCCC,inactive,
CC(C)C(=O)OCC(C)(C)C(OC(=O)C(C)C)C(C)C (stereo unspecified),inactive,
CO/C=C(/C(=O)OC)c1ccccc1COc1cccc(C(F)(F)F)n1,inactive,
CC1=C2C[C@H]3[C@@H](CC=C4C[C@@H](O)CC[C@@]43C)[C@@H]2CC[C@]12O[C@@H]1C[C@H](C)CN[C@H]1[C@H]2C,inactive,
CN(C)c1nc(=O)n(C2CCCCC2)c(=O)n1C,inactive,
CC(C)(c1ccccc1)c1ccc(O)cc1,inactive,56.3 µM (active)
ClC1=C(Cl)[C@]2(Cl)[C@@H]3[C@H]4C[C@H]([C@@H]5O[C@H]45)[C@@H]3[C@@]1(Cl)C2(Cl)Cl,inactive,
CC(c1ccc(O)cc1)(c1ccc(O)cc1)c1ccc(O)cc1,inactive,
Cc1cccc(C)c1N,inactive,
Cc1cc(O)ccc1Cl,inactive,
O=C(NC(=O)c1cc(F)c(F)cc1Cl)Nc1cc(F)ccc1N1CCC(C(=O)O)CC1,inactive,
CC#Cc1cc(C)nc(Nc2ccccc2)n1,inactive,
ClC1=C(Cl)[C@]2(Cl)[C@@H]3[C@@H]4C[C@@H]([C@H]5O[C@@H]45)[C@@H]3[C@@]1(Cl)C2(Cl)Cl,inactive,
O=C(O)C(F)(F)C(F)(F)C(F)(F)C(F)(F)C(F)(F)F,inactive,
Oc1ccc(Cl)cc1Cl,inactive,
Cc1ccccc1[N+](=O)[O-],inactive,
ClC(Cl)=C(c1ccc(Cl)cc1)c1ccc(Cl)cc1,inactive,175 µM (active)
